Laboratory results reported in PubChem BioAssay AID504861 (Broad Institute, 2011).
Hit rate of the full screen: of about 1,200 compounds, about 290 (24%) were called active. Not shown: some 3% with an inconclusive outcome.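 How the source made its calls: active means compounds lowering cell viability signal with fitted half-maximal concentration at most ten times their highest tested concentration; inconclusive means flat fit with 30 to 70% signal loss, or poor fit; inactive means the rest.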 These entries were drawn from the full list. Results with a measured potency or affinity are listed apart.

Assay: HEK293T cell viability reduction, dose response, cytotoxicity control for LMP1 NF-kB inhibitor project, CellTiter-Glo luminescence, cherry-picks (AID 504861)
Settings: CellTiter-Glo ATP luminescence, 48 h; series mostly up to 26 µM; activity change, negative = cytotoxicity: at the top concentration

SMILES | activity change, negative = cytotoxicity
CCn1c2ccccc2c2cc(NC(=O)c3ccccc3-c3ccccc3C(=O)O)ccc21 | 8.33% (inactive)
CCN(CC)Cc1cc(Nc2ccnc3cc(Cl)ccc23)ccc1O | -8.16% (inactive)
O=S(=O)(c1ccc2c(c1)C(=NO)c1cc(S(=O)(=O)N3CCCCC3)ccc1-2)N1CCCCC1 | -11.5% (inactive)
Nc1nc(N)nc(-c2cc(Cl)ccc2Cl)n1 | 1.65% (inactive)
CCCc1cc(=O)c2c(O)ccc(OC)c2o1 | -0.442% (inactive)
CC1CCC(NC(=O)CC2Oc3ccccc3NC2=O)CC1 (stereo unspecified) | 11.5% (inactive)
O=S(=O)(c1ccccc1)N1CCN(c2cc(-c3ccccc3)nc3ncnn23)CC1 | -3.34% (inactive)
COc1ccccc1NC(=O)C(=O)N/N=C(\C)CC(=O)Nc1ccccc1C(F)(F)F | 3.35% (inactive)
Cn1cccc1CC(=O)NNC(=S)Nc1ccccc1Cl | 5.13% (inactive)
CC(C)(C)n1nc(-c2ccc(F)cc2)c2c(N)ncnc21 | 1.55% (inactive)
CCc1nnc(NC(=O)c2cc(S(=O)(=O)N3CCN(CC)CC3)ccc2Cl)s1 | 29% (inactive)
COc1ccc(CCC(=O)Nc2ccc(C)c([N+](=O)[O-])c2)cc1 | -8.9% (inactive)
CN(C)S(=O)(=O)c1cccc(NC(=O)c2n[nH]c(=O)c3ccccc23)c1 | 12.4% (inactive)
CCc1ccc(-c2nnn(CCC(=O)OC)n2)cc1 | 11.4% (inactive)
Oc1cccc(/C=N/NC(=S)NCCN2CCOCC2)c1O | -11% (inactive)
Cc1ccc(C(=O)Nc2cccc(C(=O)N/N=C/c3ccccc3F)c2)cc1 | 2.62% (inactive)
COc1ccccc1C1(CC(=O)O)CCOC(C)(C)C1 (stereo unspecified) | 10.4% (inactive)
CCCN1C(=O)C2(SC(NC(C)=O)=NN2C(C)=O)c2cc(C)cc(C)c21 (stereo unspecified) | 5.8% (inactive)
COc1ccc(OC)c2c1sc(=NC(=O)c1ccco1)n2C | 4.28% (inactive)
Cc1ccc(NC(=S)Nc2cccc(S(=O)(=O)Nc3c(C)n(C)n(-c4ccccc4)c3=O)c2)cc1 | 9.45% (inactive)
Cc1ccc(C)c(S(=O)(=O)N2CCN(C(=O)c3ccc(C)s3)CC2)c1 | -9.08% (inactive)
O=C(Cn1ccc(C(F)(F)F)n1)Nc1cccc(S(=O)(=O)N2CCCCC2)c1 | 3.77% (inactive)
Cc1ccc(S(=O)(=O)N[C@H](C(=O)N2CCC(C(=O)N[C@@H](CC(=O)O)C(=O)O)CC2)C(C)C)cc1 | -4.38% (inactive)

SMILES | activity change, negative = cytotoxicity
C=CCn1c(C)c(C(C)=O)c(N2CCN(C(c3ccccc3)c3ccccc3)CC2)nc1=S | -5.9% (inactive)
COC(=O)c1ccc(COc2ccccc2/C=C/C(=O)c2ccc(OCC(=O)O)cc2)cc1 | 5.12% (inactive)
COc1ccccc1OCc1ccc(C(=O)c2ccccc2)cc1 | 10.3% (inactive)
COc1cccc(C(=O)N2CCN(c3nc4cc(C)cc(C)c4cc3C#N)CC2)c1 | 8.25% (inactive)
Cc1ccc(N2CCN(C3=NC(=O)/C(=C\c4cn[nH]c4-c4ccccc4)S3)CC2)cc1 | 4.77% (inactive)
Cc1cnc(NC(=O)c2ccc(OCC3CCCO3)cc2)s1 (stereo unspecified) | -1.67% (inactive)
O=C(CSc1nnc(NC(=O)c2ccc3c(c2)OCO3)s1)NCc1ccco1 | 0.231% (inactive)
COc1ccc(C(=O)N(CN2CCCC2=O)c2cc(C)on2)cc1OC | -6.13% (inactive)
O=C(C[n+]1ccccc1)N/N=C/c1ccc(O)cc1 | 2.54% (inactive)
COc1ccc(/C=C\C(=O)NCc2ccc3c(c2)cc(C)n3C)cc1OC | 3.26% (inactive)
CCCCNC(=S)Nc1ccc([N+](=O)[O-])cc1 | -12.9% (inactive)
O=C(CCN1CCC(c2ccccc2)C1)c1ccc2c(c1)OCCO2 (stereo unspecified) | -1.97% (inactive)
CC(=O)Nc1ccc(OCCCNC(=O)c2c(-c3ccccc3)noc2C)cc1 | -1.68% (inactive)
CC(C)c1ccc(OCc2cccc(C(=O)N/N=C/c3cccnc3)c2)cc1 | 1.92% (inactive)
O=C(CCc1ccccc1Cl)N1CCN(S(=O)(=O)c2ccccc2)CC1 | 5.52% (inactive)
O=C(O)c1ccc(N/N=C/c2cc3cc4c(cc3nc2Cl)OCCO4)cc1 | -0.046% (inactive)
O=C(Cc1cccc2ccccc12)Nc1ccc(-c2cc3ccccc3oc2=O)cc1 | -1.29% (inactive)
NC(=O)N/N=C/c1ccc(N2CCOCC2)s1 | 10.5% (inactive)
CC1(C)CC(NS(=O)(=O)c2ccc(F)cc2)CC(C)(C)N1 | 8.26% (inactive)
O=[N+]([O-])c1ccc(N2CCN(Cc3cccc([N+](=O)[O-])c3)CC2)cc1 | -7.8% (inactive)
O=c1[nH]c(=O)n([C@H]2C[C@H](O)[C@@H](CO)O2)cc1F | -3.58% (inactive)
c1ccc(-c2nnc(-c3ccccn3)s2)nc1 | -7.33% (inactive)
Cc1c(NC(=O)c2cccc(NC(=O)COc3ccccc3C#N)c2)c(=O)n(-c2ccccc2)n1C | 14.7% (inactive)

SMILES | activity change, negative = cytotoxicity
Cc1ccc(C(=O)Nc2cccc(C(=O)O)c2)cc1S(=O)(=O)N1CCCCC1 | -7.81% (inactive)
Cc1nc(Nc2nc3ccccc3o2)nc2c1CCC2 | -4.54% (inactive)
COc1ccc(C=NNc2nc3ccccc3s2)cc1 | -4.18% (inactive)
Cc1cccc(C)c1Nc1nc2ccccc2o1 | 1.76% (inactive)
CC1CCCN(C(=O)COC(=O)c2n[nH]c3ccccc23)C1 (stereo unspecified) | -0.648% (inactive)
COc1c(S(=O)(=O)N2CCN(c3ccc(F)cc3)CC2)ccc(Cl)c1Cl | 15.6% (inactive)
CC(=O)c1ccc(-c2nc3c4ccccc4ccn3c2C(C)=O)o1 | 5.35% (inactive)
Cc1nn(-c2ccccc2)c(Cl)c1C1C(C#N)=C(N)Oc2n[nH]c(C)c21 (stereo unspecified) | 4.68% (inactive)
CCCCN(c1ccccc1)c1ncnc(N)c1[N+](=O)[O-] | -2.28% (inactive)
CN1CCN(CCOc2ccc(Cc3ccccc3)cc2)CC1 | -4.83% (inactive)
OC(CCCN1CCCCC1)(c1ccccc1)c1ccccc1 | -0.532% (inactive)
COc1ccc(/C=C/C(=O)OCC(=O)NCc2ccco2)cc1OC | 0.098% (inactive)
NNC(=O)c1cccc(COc2ccc3c(c2)CCC3)c1 | -3.05% (inactive)
O=c1c([N+](=O)[O-])cn(Cc2ccccc2)c(=O)n1Cc1ccccc1 | 2.12% (inactive)
O=C1CSC(=S)N1Cc1ccccc1 | 7.17% (inactive)
CCOC(=O)C1=C(O)/C(=C/c2ccc(CNC(=O)C(=O)Nc3ccc(C)cc3)o2)N=C1C | 2% (inactive)
O=C1CN(C(=O)c2ccc(F)c(S(=O)(=O)N3CCOCC3)c2)c2ccccc2N1 | 16.8% (inactive)
COC(=O)[C@H](C)[C@H]1C[C@]1(C)[C@H](NC(=O)OCc1ccccc1)c1ccccc1 | 1.67% (inactive)
Clc1ccccc1C1=Nn2c(nnc2-c2ccncc2)SC1 | 5.05% (inactive)
Cc1cc(N/N=C\c2ccc(Br)cc2)nc(-n2nc(C)cc2C)n1 | 5.46% (inactive)
COc1ccc(S(=O)(=O)N2CCN(C(=S)NCC3CCCO3)CC2)cc1OC (stereo unspecified) | 4.99% (inactive)
Oc1c(N=NC(=S)Nc2ccccc2F)c2ccccc2n1Cc1ccccc1Cl | 19.4% (inactive)
COc1ccc(C2=NN(C(=O)CSC3=NN4CCCC(=O)N=C4S3)C(c3cccc(OC)c3OC)C2)cc1 (stereo unspecified) | -3.83% (inactive)

SMILES | activity change, negative = cytotoxicity
O=C(NC1=NCCS1)c1cc2ccccc2o1 | -0.619% (inactive)
O=C(O)[C@@H]1[C@H]2C[C@H]3c4[nH]c5ccccc5c4CCN3C[C@@H]2CC[C@@H]1O | 10.1% (inactive)
Cc1ccnc(NC(=O)c2ccc(OCC3CCCO3)cc2)c1 (stereo unspecified) | -4.98% (inactive)
Cc1ccnc(NC(=O)c2ccc(C(=O)c3ccccc3)cc2)c1 | 21.4% (inactive)
COc1ccc(C(c2c(C)n(C)n(-c3ccccc3)c2=O)c2c(C)n(C)n(-c3ccccc3)c2=O)c(OC)c1OC | 0.432% (inactive)
CCCNC(=O)N1CCN(S(=O)(=O)c2ccc(C)c(C)c2)CC1 | 5.01% (inactive)
O=C(CCC(=O)NNC(=O)Nc1cccc(Cl)c1)NCc1ccccc1 | -2.26% (inactive)
Cc1cc(NCCCn2ccnc2)n2ncc(-c3ccccc3)c2n1 | 2.7% (inactive)
O=C(Nc1cnc2ccccn2c1=O)c1ccc(Cl)cc1Cl | 5.04% (inactive)
O=C1c2cccc3c(O)ccc(c23)C(=O)N1c1ccc(Cl)cc1 | 5.3% (inactive)
CC(=O)c1ccc(-n2nnnc2SCC(=O)N2CCc3ccccc3C2)cc1 | -0.209% (inactive)
COc1cc(N)c(Cl)cc1C(=O)NC1CCN(Cc2ccccc2)CC1 | -0.368% (inactive)
CCOc1ccc(NC(=O)c2cnsn2)cc1 | 10.2% (inactive)
COc1ccc(-n2c(C)c(C(C)=O)c3cc(O)ccc32)cc1 | 0.983% (inactive)
Clc1ccc(-n2nnnc2Sc2ncnc3sccc23)cc1 | 10.2% (inactive)
COc1cc2nc(NC(=O)c3ccco3)sc(=O)c2cc1OC | -2.86% (inactive)
O=C(Nc1ccc(Cl)cc1)c1ccco1 | -7.91% (inactive)
COc1cccc(/C=C2\SC(=S)N(CCC(=O)NCCc3ccc(O)cc3)C2=O)c1 | 8.59% (inactive)
COc1ccc(NC(=O)Cn2nnc(C(=O)NCc3ccccc3)c2N)c(OC)c1 | 6.31% (inactive)
CNC(=O)C1=NCCCc2cc(OC)c(OC)cc21 | -10.9% (inactive)
CCc1ccc(/C=C2\SC(=S)N(CCCC(=O)Nc3ccccn3)C2=O)cc1 | 2.77% (inactive)
COc1ccc(OC)c2[nH]c(=O)c(CCNC(=O)c3ccc(S(=O)(=O)N(C)C)cc3)cc12 | 5.95% (inactive)
O=C(NOCc1ccccc1)c1ccc(Cl)cc1Cl | 2.96% (inactive)

SMILES | activity change, negative = cytotoxicity
CCOC(=O)c1nc(NCc2ccccc2F)c2ccccc2n1 | -0.295% (inactive)
C/C(=N\NS(=O)(=O)c1ccc([N+](=O)[O-])cc1)c1cccs1 | 7.67% (inactive)
CC1Cc2ccccc2N1c1ncnc(N)c1[N+](=O)[O-] (stereo unspecified) | -12.3% (inactive)
O=C(/C=C/Nc1ccc(F)cc1Br)c1ccccc1 | -5.49% (inactive)
COc1ccc(C(=O)Nc2nnc(SCC(=O)NC3CC3)s2)cc1 | 1.92% (inactive)
O=C(COc1ccc2ccccc2c1)NCCNC(=O)COc1ccc2ccccc2c1 | -3.57% (inactive)
Cc1ccc(C(=O)CSc2nnnn2C(C)C)c(C)c1 | 7% (inactive)
O=C(Nc1nnc(-c2cccs2)o1)c1cccc(C(F)(F)F)c1 | 8.43% (inactive)
COc1ccc(OCc2cccc(C(=O)Nn3cc([N+](=O)[O-])cn3)c2)cc1 | 9.18% (inactive)
COc1ccc(C(=O)Nc2cccc(C(=O)N/N=C/c3ccc(OC)cc3OC)c2)cc1 | 9.7% (inactive)
Cc1ccc(C(=O)N2CCN(c3ccc(NC(=O)CSc4ccc(Cl)cc4)cc3)CC2)cc1 | 6.23% (inactive)
Cc1nnc(SCc2cnc(-c3ccc(C(C)C)cc3)s2)n1C | -3.15% (inactive)
Cc1cc(NC(=O)CSc2ccnc(=O)[nH]2)no1 | 19.6% (inactive)
O=C1OCCC1Sc1nnc(-c2ccc(Cl)cc2Cl)o1 (stereo unspecified) | 9.49% (inactive)
O=c1[nH]c(Nc2nc3ccccc3o2)nc2c1CCCC2 | 2.83% (inactive)
O=C(CC(c1ccc(F)cc1)c1ccco1)N1CCOCC1 (stereo unspecified) | 4.11% (inactive)
O=C(Nc1ccc(CN2CCOCC2)cc1)c1cc2ccccn2n1 | -4.33% (inactive)
Clc1ccc(-c2ccnc(Oc3ccc4ccccc4c3)n2)cc1 | 2.96% (inactive)
CC(C)(C)c1cc(C(=O)NNC(=O)Nc2cccc(Cl)c2)n(Cc2ccccc2)n1 | 10.8% (inactive)
